Data: article PMC8159961, “Exploring protein hotspots by optimized fragment pharmacophores” (Nature Communications, 2021)
Unmarked numbers belong to inactive results. How the calls were made is not given here.

Target: 5-HT1A receptor (human, UniProt P08908)
Test: primary screen, binary call; higher = more effect of the substance
Parameters: hit call from the mean of at least two separate experiments
Conditions: 10 µM
Procedure: GPCR radioligand binding assays were performed in HEK293 cells with stable expression of human 5-HT1A, 5-HT6, and 5-HT7b receptors (prepared with the use of Lipofectamine 2000). Non-specific binding was defined with 10 µM of 5-HT in 5-HT1AR and 5-HT7R binding experiments, whereas 10 µM of mianserin was used in 5-HT6R assays, respectively. Each compound was tested at 10 µM concentration. Results were expressed as means of at least two separate experiments.

Sequence of 5-HT1A receptor (P08908 whole entry, looked up): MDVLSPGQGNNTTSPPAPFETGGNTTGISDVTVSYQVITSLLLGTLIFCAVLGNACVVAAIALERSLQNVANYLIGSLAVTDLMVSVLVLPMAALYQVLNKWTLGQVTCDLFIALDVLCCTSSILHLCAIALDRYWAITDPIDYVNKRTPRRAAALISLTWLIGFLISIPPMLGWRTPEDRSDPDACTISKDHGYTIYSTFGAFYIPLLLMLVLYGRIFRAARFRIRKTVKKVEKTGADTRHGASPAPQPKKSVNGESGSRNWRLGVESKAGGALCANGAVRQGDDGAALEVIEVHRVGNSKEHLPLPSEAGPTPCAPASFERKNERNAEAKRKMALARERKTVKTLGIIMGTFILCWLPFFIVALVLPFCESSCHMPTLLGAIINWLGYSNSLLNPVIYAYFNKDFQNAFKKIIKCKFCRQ

SMILES	5-HT1
Oc1ccc(C2CCNCC2)cc1	0
CC1C(=O)NC(=O)N1c1ccc(Cl)cc1 (stereo not shown)	0
O=C(c1ccncc1)N1CCNCC1	0
Cc1ccc(C)n1Cc1ccccc1Cl	0
Cc1nccn1Cc1cccc(C#N)c1	0
O=C1CSC(Nc2ccc(F)cc2)=N1	0
Cc1ccc(CCNc2ccccc2)cn1	0
N#Cc1ccc(C(=O)N2CCOCC2)cc1	0
c1ccc2oc(C3CCCNC3)nc2c1 (stereo not shown)	1 (active)
NCC1(c2ccccc2)CCOCC1	0
O=C1CCC(=O)N(c2ccccc2)N1	0
N#Cc1ccc2ncsc2c1	0
Cn1c(CO)nc2ccccc21	0
Cc1cc(C)c2c(=O)[nH]n(C)c2n1	0
COc1cccc(NC2=NCCCCC2)c1	0
CC(CN)N1CCc2sccc2C1 (stereo not shown)	0
c1ccc(-c2ccncc2)cc1	0
CC1CCc2sc(C(=O)O)cc2C1 (stereo not shown)	0
Oc1nnc(-c2ccccc2)o1	0
Fc1ccc2c(C3CCNCC3)c[nH]c2c1	1 (active)

SMILES	5-HT1
NC1CCc2ccccc21 (stereo not shown)	0
O=C1CCCc2occc21	0
N#CCCN1CCc2ccccc21	0
O=c1[nH]c2c(s1)CCC2	0
O=C1CCN(c2ccncc2)CC1	0
CCc1nccn1CC(=O)O	0
CS(=O)(=O)c1ccc(OC(F)(F)F)cc1	0
CC(=O)c1ccc2c(c1)CNCC2	0
O=c1[nH]ncc2c1oc1ccccc12	0
CS(=O)(=O)Nc1ccc(C(=O)O)cc1	0
COC(=O)c1c(C)nc(C2CC2)[nH]c1=O	0
N[C@H]1c2ccccc2C[C@H]1CO	0
O=C(O)c1cnc(-c2ccccc2)s1	0
COc1ccc(C2=CCNCC2)cc1	0
Cn1nc(C(F)(F)F)cc1O	0
c1ccc(Nc2nncs2)cc1	0
Oc1ccccc1N1CCCCC1	0
O=C1CCN(c2ccccn2)CC1	0
CC(=O)c1ccc2c(c1)CCCN2	0
c1ccc2c(N3CCNCC3)ccnc2c1	1 (active)
